# According to paper PMC7862700, “An all-to-all approach to the identification of sequence-specific readers for epigenetic DNA modifications on cytosine”:
# Key:
# Assay in all cases: DAPPL (digital affinity profiling via proximity ligation, sequencing); 10 mM Tris-HCl pH 7.5, 50 mM NaCl, 1 mM DTT, 4% glycerol, room temperature, 30 min; GST-TFs on glutathione beads, 16-mer random dsDNA library, 0.1% formaldehyde crosslink after washing; high values mean tight binding
# Details in all cases: protein: recombinant; tags: N-terminal GST; dsDNA, one strand shown
# GABPA = biological target: T1, GABPA (Homo sapiens, UniProt Q06546 1-454)
# T1 sequence: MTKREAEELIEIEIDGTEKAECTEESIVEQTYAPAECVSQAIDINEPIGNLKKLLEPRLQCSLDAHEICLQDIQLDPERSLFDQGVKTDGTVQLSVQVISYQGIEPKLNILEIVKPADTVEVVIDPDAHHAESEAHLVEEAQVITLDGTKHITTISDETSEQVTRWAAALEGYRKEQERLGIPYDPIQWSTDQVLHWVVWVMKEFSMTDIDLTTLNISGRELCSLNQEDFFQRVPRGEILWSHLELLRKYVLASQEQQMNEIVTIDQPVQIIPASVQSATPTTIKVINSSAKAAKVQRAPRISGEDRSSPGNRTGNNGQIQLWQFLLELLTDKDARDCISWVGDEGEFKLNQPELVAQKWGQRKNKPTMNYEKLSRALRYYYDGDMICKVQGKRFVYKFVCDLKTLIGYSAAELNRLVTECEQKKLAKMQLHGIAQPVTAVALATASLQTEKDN
# Outline: (§1)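 Human transcription factors fused to GST were expressed in yeast, captured on glutathione beads, given DNA barcodes and pooled with a GST-only negative control. Pools were incubated with 200 nmole of a 16-mer random double-stranded DNA library in Tris/NaCl/DTT/glycerol buffer at room temperature for 30 min. They were then washed, crosslinked with 0.1% formaldehyde, proximity-ligated (BsaI/T4 ligase, 1 h, 37 °C), PCR-amplified and sequenced on an Illumina NextSeq500. Binding signal is each 6-mer's read frequency for a factor divided by its frequency for the GST control.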
# ELF1 = ELF1 (Homo sapiens, UniProt P32519 1-619)
# Outline: as §1
# ETV5 = ETV5 (Homo sapiens, UniProt P41161 1-510)
# Outline: as §1
# ELK4 = biological target: T2, ELK4 (Homo sapiens, UniProt P28324-2 1-405)
# T2 sequence: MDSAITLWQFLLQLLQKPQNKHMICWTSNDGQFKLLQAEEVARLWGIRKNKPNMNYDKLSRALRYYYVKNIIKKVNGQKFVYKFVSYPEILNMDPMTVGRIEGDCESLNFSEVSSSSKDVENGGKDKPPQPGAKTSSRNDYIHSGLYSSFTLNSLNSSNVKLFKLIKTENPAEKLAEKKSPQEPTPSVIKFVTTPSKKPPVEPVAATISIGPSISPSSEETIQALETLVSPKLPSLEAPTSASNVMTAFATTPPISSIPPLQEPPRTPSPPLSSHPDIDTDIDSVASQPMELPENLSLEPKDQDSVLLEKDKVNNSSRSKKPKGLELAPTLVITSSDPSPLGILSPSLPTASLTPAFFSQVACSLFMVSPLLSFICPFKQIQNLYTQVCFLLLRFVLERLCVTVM
# Outline: as §1
# ETV7 = biological target: T3, ETV7 (Homo sapiens, UniProt Q9Y603 1-341)
# T3 sequence: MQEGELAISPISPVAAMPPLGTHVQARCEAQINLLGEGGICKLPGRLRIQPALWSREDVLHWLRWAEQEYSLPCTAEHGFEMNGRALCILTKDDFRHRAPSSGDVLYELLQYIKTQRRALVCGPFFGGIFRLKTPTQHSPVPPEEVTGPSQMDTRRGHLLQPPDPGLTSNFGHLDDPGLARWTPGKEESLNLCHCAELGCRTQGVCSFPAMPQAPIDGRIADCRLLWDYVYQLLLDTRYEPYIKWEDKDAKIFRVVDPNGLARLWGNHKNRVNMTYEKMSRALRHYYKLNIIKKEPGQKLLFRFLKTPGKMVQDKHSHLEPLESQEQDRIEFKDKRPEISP
# Outline: as §1
# ETV3 = biological target: T4, ETV3 (Homo sapiens, UniProt P41162-2 1-143)
# T4 sequence: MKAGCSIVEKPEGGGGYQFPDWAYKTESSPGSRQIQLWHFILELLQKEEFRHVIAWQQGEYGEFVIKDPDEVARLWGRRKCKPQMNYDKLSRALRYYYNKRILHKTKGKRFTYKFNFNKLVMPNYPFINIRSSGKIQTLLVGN
# Outline: as §1
# ETV6 = ETV6 (Homo sapiens, UniProt P41212 1-452)
# Outline: as §1
# Chain of ETV5 (P41161 whole entry): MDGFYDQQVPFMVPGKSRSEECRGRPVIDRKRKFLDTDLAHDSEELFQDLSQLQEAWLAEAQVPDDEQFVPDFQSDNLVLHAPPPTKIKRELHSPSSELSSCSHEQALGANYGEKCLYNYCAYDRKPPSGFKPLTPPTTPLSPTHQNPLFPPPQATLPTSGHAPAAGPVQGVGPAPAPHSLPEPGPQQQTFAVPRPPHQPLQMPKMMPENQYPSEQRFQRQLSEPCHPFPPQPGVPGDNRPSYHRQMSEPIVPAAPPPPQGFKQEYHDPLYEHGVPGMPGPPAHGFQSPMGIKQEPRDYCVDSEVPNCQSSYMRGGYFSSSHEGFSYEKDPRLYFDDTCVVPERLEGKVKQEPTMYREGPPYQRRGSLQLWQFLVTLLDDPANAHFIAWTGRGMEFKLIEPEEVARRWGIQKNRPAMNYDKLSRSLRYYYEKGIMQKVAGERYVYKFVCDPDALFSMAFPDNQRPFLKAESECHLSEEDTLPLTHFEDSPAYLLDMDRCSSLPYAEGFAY
# Chain of ETV6 (P41212 whole entry): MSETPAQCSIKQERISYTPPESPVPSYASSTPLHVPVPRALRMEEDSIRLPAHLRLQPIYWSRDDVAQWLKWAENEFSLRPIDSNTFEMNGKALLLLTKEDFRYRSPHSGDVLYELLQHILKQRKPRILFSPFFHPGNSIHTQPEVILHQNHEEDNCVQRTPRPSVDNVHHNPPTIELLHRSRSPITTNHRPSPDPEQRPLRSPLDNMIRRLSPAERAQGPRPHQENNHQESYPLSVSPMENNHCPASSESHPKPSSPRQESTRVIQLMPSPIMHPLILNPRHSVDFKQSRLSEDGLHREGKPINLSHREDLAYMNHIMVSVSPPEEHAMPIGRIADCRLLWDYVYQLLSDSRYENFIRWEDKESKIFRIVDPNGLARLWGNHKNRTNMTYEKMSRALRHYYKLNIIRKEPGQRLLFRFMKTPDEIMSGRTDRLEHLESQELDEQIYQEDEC
# Chain of ELF1 (P32519 whole entry): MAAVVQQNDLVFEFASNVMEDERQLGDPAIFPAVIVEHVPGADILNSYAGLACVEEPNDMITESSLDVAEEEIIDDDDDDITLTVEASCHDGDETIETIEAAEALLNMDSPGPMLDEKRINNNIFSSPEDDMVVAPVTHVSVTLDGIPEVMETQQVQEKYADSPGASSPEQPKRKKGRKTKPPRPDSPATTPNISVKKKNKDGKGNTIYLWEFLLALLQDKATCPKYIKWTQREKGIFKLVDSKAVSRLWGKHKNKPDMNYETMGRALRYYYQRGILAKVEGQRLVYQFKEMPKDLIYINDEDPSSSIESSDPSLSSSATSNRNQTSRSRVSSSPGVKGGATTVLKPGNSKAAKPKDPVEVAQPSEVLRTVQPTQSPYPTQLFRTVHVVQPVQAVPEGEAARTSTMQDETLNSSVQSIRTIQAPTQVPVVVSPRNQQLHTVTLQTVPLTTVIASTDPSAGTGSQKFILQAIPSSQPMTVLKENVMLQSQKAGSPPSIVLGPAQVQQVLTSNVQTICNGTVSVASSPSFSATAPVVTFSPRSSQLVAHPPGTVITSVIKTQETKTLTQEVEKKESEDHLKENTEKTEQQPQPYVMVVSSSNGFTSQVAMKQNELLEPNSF
sequence,measurement,setting,value
CGACGG,binding signal,GABPA,"1.09 fold enrichment (6-mer frequency, TF over GST control)"
same,binding signal,ELF1,"1.01 fold enrichment (6-mer frequency, TF over GST control)"
same,binding signal,ETV5,"1 fold enrichment (6-mer frequency, TF over GST control)"
same,binding signal,ELK4,"1.02 fold enrichment (6-mer frequency, TF over GST control)"
same,binding signal,ETV7,"1.13 fold enrichment (6-mer frequency, TF over GST control)"
same,binding signal,ETV3,"1.05 fold enrichment (6-mer frequency, TF over GST control)"
same,binding signal,ETV6,"1.03 fold enrichment (6-mer frequency, TF over GST control)"
